{"source": "PubChem BioAssay AID1159606", "about": "(Sanford-Burnham Center for Chemical Genomics, 2016)", "note": "The campaign covered roughly 360,000 compounds. About 7,300 (2%) were called active. This excerpt belongs to a sample that is enriched for actives. Values without a mark were called inactive. Cut-off read from the data, not from the text of the source: active = inhibition above about 50%; inactive = the rest."}
{"assay": "blockers of TWEAK-induced Fn14 reporter activity – luciferase reporter cells, uHTS, primary screen (AID 1159606)", "conditions": "TWEAK-stimulated Fn14 reporter cells, luciferase luminescence, 8 h; at 10 µM; stronger effect = higher value"}
{"smiles": "CCOc1c2ccc(C(=O)NCc3ccc(OC(F)(F)F)cc3)cc2nn1C", "inhibition": "-25.1%"}
{"smiles": "Cc1noc(C)c1C(=O)NCC1COc2ccccc2O1", "note": "(centres undefined)", "inhibition": "-8.54%"}
{"smiles": "CSC1=NN(c2ccccc2)CN(c2ccccc2)N1C", "inhibition": "11.5%"}
{"smiles": "Cc1ccc(-n2c(C)cc(C(=O)CN3C(=O)C(=O)N(C4CCCC4)C3=O)c2C)cc1", "inhibition": "40.7%"}
{"smiles": "Nc1nc(SCC(=O)Nc2cc(C(F)(F)F)ccc2Cl)[nH]c(=O)c1NC(=O)c1ccco1", "inhibition": "10%"}
{"smiles": "CC(C)[C@H](NC(=O)c1ccccc1F)C(=O)Nc1cccc(S(=O)(=O)N2CCOCC2)c1", "inhibition": "12.8%"}
{"smiles": "C/C(=N/NC(=O)c1ccncc1)c1ccc2c(c1)OCO2", "inhibition": "11.5%"}
{"smiles": "CC(=O)Nc1ccc(S(=O)(=O)Nc2nc3n(n2)C(c2ccccc2)CC(=O)N3)cc1", "note": "(centres undefined)", "inhibition": "-1.82%"}
{"smiles": "O=C(NC(=O)c1ccccc1)Nc1ccccc1O", "inhibition": "50.8% (active)"}
{"smiles": "CCc1ccc(-c2nc(SCC(=O)NC3CCCC3)n[nH]2)cc1", "inhibition": "66.6% (active)"}
{"smiles": "CC1CN(C(=S)SCC(=O)c2ccccc2)CC(C)O1", "note": "(centres undefined)", "inhibition": "3.23%"}
{"smiles": "O=c1c2cc(Br)ccc2nc(-c2cccc(Cl)c2)n1O", "inhibition": "12.1%"}
{"smiles": "COc1cccc2c(O)cc(=O)n(C)c12", "inhibition": "15.4%"}
{"smiles": "O=C(Nc1ccc(Cl)cn1)c1ccc2c(c1)OCCO2", "inhibition": "66.8% (active)"}
{"smiles": "CCOc1ccc2c(c1)c(=O)c(S(=O)(=O)c1ccc(C)cc1)cn2CC", "inhibition": "-0.17%"}
{"smiles": "CCCCn1nnnc1C(c1ccccc1)N1CCN(c2ccccc2OC)CC1", "note": "(centres undefined)", "inhibition": "-11.6%"}
{"smiles": "O=C1CSC(=S)N1c1ccc(O)cc1", "inhibition": "75.1% (active)"}
{"smiles": "Cc1ccc(NC(=O)CSCC(=O)N2CCOCC2)cc1", "inhibition": "-11.3%"}
{"smiles": "C=CCC[C@@H](Cc1ccc(F)cc1)C(=O)O[C@H](CNC(=O)[C@H](CC=C)CC(=O)N(CCO)Cc1ccccc1)c1ccccc1", "inhibition": "36.5%"}
{"smiles": "Cc1ccc(C2=NN(C(=O)CSc3nc(N)cc(N)n3)C(c3ccco3)C2)cc1", "note": "(centres undefined)", "inhibition": "9.43%"}
{"smiles": "O=C(NCCc1ccccn1)c1ccc(COc2ccccc2)o1", "inhibition": "-2.18%"}
{"smiles": "COCCn1c(C)cc(C(=O)COC(=O)CNC(=O)c2ccco2)c1C", "inhibition": "5.04%"}
{"smiles": "COc1ccccc1C(=O)c1ccccc1C(=O)c1ccccc1", "inhibition": "9.79%"}
{"smiles": "N#CCCN(C(=S)Nc1ccc(Cl)c(Cl)c1)C1CCCCC1", "inhibition": "7.89%"}
